Screens (PubChem)
Shown are actives, neighbours in structure and some others; about 2.2% of the full set was active somewhere.
M1 ag parental: nonselective activator or artifact in parental CHO-K1 cells; Fluo-8 calcium fluorescence; scaled to maximal ATP response, vehicle zero; activation, % at 3 µM; hit rate 0.48% among 360,000; in the data active = activation above about 15%;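 also: untransfected CHO-K1 host cells lacking M1 receptor as counterscreen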
TMEM16A inh: inhibitors of mouse TMEM16A calcium-activated chloride channel; normalized B-score (activity score, 25-100; higher = stronger inhibition) at 10 µM; HEK293 TMEM16A/YFP iodide influx fluorescence, ionomycin; hit rate 1.2% among 310,000;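 active = ratio plate-corrected score three or more library SD toward inhibition, starting fluorescence score within five deviations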;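 also: score derived from kinetic fluorescence span divided by baseline fluorescence per well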
CHO-K1 Ca antag: nonselective inhibitor or artifact in parental CHO-K1 cells | ATP-induced calcium, Fluo-8 fluorescence | inhibition, % at 3 µM | hit rate 0.6% among 360,000;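 active = inhibition above a per-plate cutoff, the plate's mean sample inhibition plus 3 SD, cut at about 24% in these data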;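 also: 0% = DMSO plus EC80 ATP and 100% = DMSO alone without ATP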
CHO-K1 Ca PAM: M1 PAM counterscreen hit in parental CHO-K1 cells | hit rate 0.02% among 360,000 | activation, % at 3 µM | ATP EC20, Fluo-8 calcium fluorescence; 0% at ATP EC20, 100% at ATP max;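 active = activation above the run cutoff, the mean activation of all test compounds plus 3 SD, cut at about 40% in these data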;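 also: peak over basal fluorescence ratio in a 140 s read after ATP addition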
NTR1 agonist: agonists of human neurotensin receptor NTR1; activation, % at 20 µM; P30989; hit rate 0.17% among 330,000; AID 493036; NTR1-U2OS beta-arrestin-GFP spot imaging, agonist mode;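 active = activation at or above 40% of the spot to cytoplasm intensity ratio, with at least 20 cells analyzed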;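 also: 0% = DMSO without peptide and 100% = 100 nM NTR1 peptide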
ANO1 activ: activators or potentiators of mouse TMEM16A chloride channel. Q8BHY3. HEK293 TMEM16A/YFP-H148Q/I152L, iodide quench fluorescence; active compounds read low. B-score at 10 µM. hit rate 0.3% among 340,000. AID 623877;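 active = fluorescence-ratio B-score plate-corrected deviation score at least 3 library SD below zero, with starting fluorescence score within 5 deviations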;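 also: channel opened by trigger with iodide after compound preincubation; score built on the fluorescence ratio of max minus min over baseline; more negative score means more quench and so TMEM16A activation or potentiation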
Starred values were filed as active, the others as inactive; i = inactive; / = no result shown.

SMILES	M1 ag parental	TMEM16A inh	CHO-K1 Ca antag	CHO-K1 Ca PAM	NTR1 agonist	ANO1 activ
COc1cc(/C=N/N=C(N)N)ccc1OCc1ccc(Cl)cc1	0	100*	-12	29	4	i
CCSc1ccc([C@@H]2[C@H]3C(=O)N(C)C(=O)[C@H]3[C@]3(C(=O)OC)CCCCN23)cc1	0	i	-18	-7	-2	i
CCCCCNCC(=O)Nc1cccc(C(=O)Nc2cccc(C(F)(F)F)c2)c1	24*	i	7	-8	18	i
Cc1ccc(CN2C(=O)c3ccccc3C2c2nnnn2-c2c(C)cccc2C)cc1 (stereo unspecified)	0	/	-16	-2	/	/
O=C(OCc1ccccc1)C1CCCN1C(=O)c1cccs1 (stereo unspecified)	0	i	-15	15	-1	i
Cc1cccnc1C(NC(=O)C1CCN(Cc2ccc(Oc3ccccc3)cc2)CC1)c1ccccc1 (stereo unspecified)	0	/	0	1	/	/
CN(C(=O)c1cccc(NC(=O)Cc2cccc(NC(=O)C3CCCN(C(=O)C4CCCCC4)C3)c2)c1)C1CCC1 (stereo unspecified)	0	/	-9	13	/	/
CCOc1ccc(NS(=O)(=O)c2cc(OC)ccc2OC)cc1	1	i	-15	11	-1	i
COc1ccc(C2CC(c3cccs3)=NN2C(=O)CSc2nnnn2C)cc1OC (stereo unspecified)	15*	i	6	8	2	i
O=C(NCCc1ccc(F)cc1)Nc1ccc([N+](=O)[O-])cc1	15	i	18	-11	0	i
C[C@H](NC(=O)C1(c2ccccc2)CCN(C(=O)[C@H]2CSCN2C(=O)OC(C)(C)C)CC1)C(=O)O	0	i	3	-16	0	-5.1*
CC1CCCN(S(=O)(=O)c2ccc(NC(=O)Cc3ccc(S(=O)(=O)N4CCOCC4)s3)cc2)C1 (stereo unspecified)	0	i	25*	-32	3	i
COc1ccc(/C=N/Nc2ccc(C(F)(F)F)cc2[N+](=O)[O-])cc1O	1	i	0	20	6	i
Cc1nn(Cc2ccc(C(=O)NC(C)(C)C)o2)c(C)c1Br	6	25*	2	15	1	i
CCC(=O)c1cn(CC(=O)Nc2ccccc2)c2ccccc12	0	i	25*	-5	0	i
COc1cccc(C(=O)NNC(=O)c2sccc2-n2cccc2)c1	18*	i	4	4	0	i
COc1cc(NCCCn2cnc3c(OCc4ccccc4)ncnc32)cc(OC)c1OC	0	/	-16	18	/	/
CCCc1cc(-c2nc(N)ncc2-c2csc(C)n2)c(O)cc1OC	0	i	-11	8	10	i
CN(C)S(=O)(=O)c1ccc(-c2ccccc2)cc1	1	i	-12	24	0	i
O=C(NCc1ccco1)c1ccc(CN2CCOCC2)cc1	0	i	24*	-8	-1	i
CCOC(=O)c1c(NC(=O)c2cc(C(C)C)on2)sc(C(C)=O)c1C	0	i	-20	10	1	-12*
O=C(COc1ccc(Cl)cc1Cl)N(C1CCCCC1)C1CCS(=O)(=O)C1 (stereo unspecified)	1	/	-16	12	0	i
CNS(=O)(=O)c1ccc(CNC[C@H]2O[C@@H](n3cc(C)c(=O)[nH]c3=O)C[C@@H]2O)cc1	0	/	-6	8	/	/
O=C(Cc1ccc([N+](=O)[O-])cc1)Nc1cc(C(F)(F)F)cc(C(F)(F)F)c1	3	i	29*	-21	-1	i
Cc1ccc(S(=O)(=O)NCCC(=O)N2CCCC(C)C2)cc1 (stereo unspecified)	1	i	-4	2	1	i
SMILES	M1 ag parental	TMEM16A inh	CHO-K1 Ca antag	CHO-K1 Ca PAM	NTR1 agonist	ANO1 activ
CCc1cccc2cc3c(N)c(C(=O)Nc4ccc(S(=O)(=O)N5CCCC5)cc4)sc3nc12	16*	i	19	15	/	i
O=c1c2cc(C(F)(F)F)ccc2sn1-c1ccccc1	5	/	-3	11	/	/
O=C(Nc1ccc(NC(=O)c2cccc([N+](=O)[O-])c2)cc1)c1cccc([N+](=O)[O-])c1	0	i	13	5	1	i
CCN(CC)S(=O)(=O)c1cccc(-c2nnc(SCCOc3ccccc3)o2)c1	1	i	47*	7	24	i
Cc1nn(C(=O)c2ccco2)c(C)c1Sc1ccc([N+](=O)[O-])cc1	0	i	-2	-4	6	i
COc1cccc(-c2oc3c(c2C#CC2(N)CCCCC2)C(O)CCC3)c1 (stereo unspecified)	3	/	-18	17	/	/
OC(c1ccc(Cl)c(F)c1)c1ncc(-c2cccc3ccccc23)[nH]1 (stereo unspecified)	1	/	8	-2	/	/
COc1ccc(Cl)cc1C(=O)NNC(=S)NC(=O)c1cc(-c2ccc(Cl)cc2)nc2ccccc12	0	100*	-4	2	5	i
CC(=O)Nc1cc2c(cc1Cl)-c1ccccc1C2	1	/	26*	-13	/	i
CCCCCCCCCS(=O)(=O)N/N=C/c1cccc([N+](=O)[O-])c1	2	100*	-16	-5	2	i
COc1ccc(C(=O)N2CCCC(c3nc(-c4cccs4)no3)C2)cc1OC (stereo unspecified)	3	i	-3	26	0	/
COC(=O)CCC1(C(N)=O)CCC(=O)c2ccccc21 (stereo unspecified)	0	/	-6	3	/	i
CC(C)(C)c1ccc(S(=O)(=O)NNC(=O)C2CCN(Cc3cccc(F)c3)CC2)cc1	23*	i	-5	25	1	i
Cc1cc(C)nc(-n2nc(C)c(Br)c2Nc2ccc(Br)cc2)n1	0	i	-7	18	3	i
CCCN(C)C1CN(Cc2cn(Cc3ccc(C)cc3)nn2)S(=O)(=O)C1 (stereo unspecified)	0	/	-7	17	/	/
CN(c1ccccc1)S(=O)(=O)c1cccc(NC(=O)COc2cccc([N+](=O)[O-])c2)c1	7	/	-11	-5	-1	i
CCCCCCCCn1c(=O)c(C(=O)OC)c(N)c2ccccc21	10	100*	14	7	15	i
CCNC(=O)C1(C)CCN(C(=O)c2ccc(C#N)cc2)C1 (stereo unspecified)	1	/	-12	13	/	/
O=[N+]([O-])c1ccc(N/N=C/c2c[nH]c3ccccc23)cc1	15*	i	26*	-8	-4	i
O=C(Nc1cccc(-c2cnc3ccccc3n2)c1)c1cccc(NC(=O)c2ccco2)c1	4	i	31*	8	12	i
CC(C)C[C@H]1CN(CCCC[C@@H]2CNC(=O)C(=O)N2CC2CCCCC2)C(=O)C(=O)N1Cc1ccccc1	0	/	-20	1	/	/
COc1cc(C(=O)NCc2ccco2)cc(OC)c1OC	0	i	-10	1	-1	-24*
O=C(Cc1ccc(Br)c2ccccc12)N/N=C/c1ccccn1	4	25*	1	17	8	i
O=C1NN(c2ccccc2)C(=O)/C1=C\c1ccccc1OCC(=O)N1CCOCC1	0	25*	4	4	-1	i
